Reference: the supplement of paper PMC11732987, “Enantioselective OTUD7B fragment discovery through chemoproteomics screening and high-throughput optimisation” (Communications Chemistry, 2025)
Values without a mark were called inactive.

These targets were tested with OC1CN(Cc2sccc12)C(=O)CCl (assay: log2 ratio of Biotin-Ahx-Ub-VS probe labelling (compound/DMSO); higher = less target engagement, active = hit call of the paper (q ≤ 0.05, log2 ratio ≤ -1)). Conditions: compound concentration: 50uM; treatment time: 3 h.
Protocol: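 Round 2 competitive ABPP in HEK293T lysate. Purified HTC-D2B compounds were tested at 50 and 200 µM for 3 h, followed by Biotin-Ahx-Ub-VS enrichment and diaPASEF LC-MS/MS. Values are the average log2 ratio (compound/DMSO) from an unpaired t-test (n=3 treated, n=26 DMSO).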

UniProt Q13107, sequence (Q13107 whole entry): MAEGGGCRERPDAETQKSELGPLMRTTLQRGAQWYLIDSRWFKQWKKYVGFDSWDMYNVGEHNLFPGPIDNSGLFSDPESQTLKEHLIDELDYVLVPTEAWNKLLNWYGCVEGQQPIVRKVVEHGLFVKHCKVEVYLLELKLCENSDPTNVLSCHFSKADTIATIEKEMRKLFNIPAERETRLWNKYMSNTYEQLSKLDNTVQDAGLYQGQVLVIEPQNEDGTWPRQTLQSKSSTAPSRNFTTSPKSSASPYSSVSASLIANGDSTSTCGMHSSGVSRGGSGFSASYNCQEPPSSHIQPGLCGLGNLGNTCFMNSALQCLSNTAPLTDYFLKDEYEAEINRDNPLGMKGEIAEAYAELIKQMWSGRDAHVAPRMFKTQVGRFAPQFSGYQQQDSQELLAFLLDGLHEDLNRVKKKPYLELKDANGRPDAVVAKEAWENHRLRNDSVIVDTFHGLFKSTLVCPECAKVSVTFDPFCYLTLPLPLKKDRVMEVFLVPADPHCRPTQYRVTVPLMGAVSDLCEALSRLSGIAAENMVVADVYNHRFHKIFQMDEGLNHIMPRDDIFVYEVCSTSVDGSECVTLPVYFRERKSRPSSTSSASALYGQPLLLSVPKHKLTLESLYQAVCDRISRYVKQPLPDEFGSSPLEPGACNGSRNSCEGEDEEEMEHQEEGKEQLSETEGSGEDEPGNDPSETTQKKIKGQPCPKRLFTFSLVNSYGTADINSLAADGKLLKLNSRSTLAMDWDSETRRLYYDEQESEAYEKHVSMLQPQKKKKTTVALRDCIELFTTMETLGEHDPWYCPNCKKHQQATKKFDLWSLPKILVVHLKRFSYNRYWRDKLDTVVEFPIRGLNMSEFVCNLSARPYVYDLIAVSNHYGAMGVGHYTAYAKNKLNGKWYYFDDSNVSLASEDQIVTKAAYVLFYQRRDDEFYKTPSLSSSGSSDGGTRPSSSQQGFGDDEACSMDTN
UniProt Q9NUU6, sequence (Q9NUU6 whole entry): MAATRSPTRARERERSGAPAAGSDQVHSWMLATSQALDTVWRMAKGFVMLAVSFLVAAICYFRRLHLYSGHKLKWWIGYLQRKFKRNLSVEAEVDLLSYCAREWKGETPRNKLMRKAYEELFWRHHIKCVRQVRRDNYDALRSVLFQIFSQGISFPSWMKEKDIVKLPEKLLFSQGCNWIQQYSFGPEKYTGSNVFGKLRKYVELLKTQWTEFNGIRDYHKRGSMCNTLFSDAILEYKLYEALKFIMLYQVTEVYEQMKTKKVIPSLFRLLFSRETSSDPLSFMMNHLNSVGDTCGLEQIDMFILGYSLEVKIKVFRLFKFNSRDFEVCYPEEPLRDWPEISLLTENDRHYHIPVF
UniProt Q96RU2, sequence (Q96RU2 whole entry): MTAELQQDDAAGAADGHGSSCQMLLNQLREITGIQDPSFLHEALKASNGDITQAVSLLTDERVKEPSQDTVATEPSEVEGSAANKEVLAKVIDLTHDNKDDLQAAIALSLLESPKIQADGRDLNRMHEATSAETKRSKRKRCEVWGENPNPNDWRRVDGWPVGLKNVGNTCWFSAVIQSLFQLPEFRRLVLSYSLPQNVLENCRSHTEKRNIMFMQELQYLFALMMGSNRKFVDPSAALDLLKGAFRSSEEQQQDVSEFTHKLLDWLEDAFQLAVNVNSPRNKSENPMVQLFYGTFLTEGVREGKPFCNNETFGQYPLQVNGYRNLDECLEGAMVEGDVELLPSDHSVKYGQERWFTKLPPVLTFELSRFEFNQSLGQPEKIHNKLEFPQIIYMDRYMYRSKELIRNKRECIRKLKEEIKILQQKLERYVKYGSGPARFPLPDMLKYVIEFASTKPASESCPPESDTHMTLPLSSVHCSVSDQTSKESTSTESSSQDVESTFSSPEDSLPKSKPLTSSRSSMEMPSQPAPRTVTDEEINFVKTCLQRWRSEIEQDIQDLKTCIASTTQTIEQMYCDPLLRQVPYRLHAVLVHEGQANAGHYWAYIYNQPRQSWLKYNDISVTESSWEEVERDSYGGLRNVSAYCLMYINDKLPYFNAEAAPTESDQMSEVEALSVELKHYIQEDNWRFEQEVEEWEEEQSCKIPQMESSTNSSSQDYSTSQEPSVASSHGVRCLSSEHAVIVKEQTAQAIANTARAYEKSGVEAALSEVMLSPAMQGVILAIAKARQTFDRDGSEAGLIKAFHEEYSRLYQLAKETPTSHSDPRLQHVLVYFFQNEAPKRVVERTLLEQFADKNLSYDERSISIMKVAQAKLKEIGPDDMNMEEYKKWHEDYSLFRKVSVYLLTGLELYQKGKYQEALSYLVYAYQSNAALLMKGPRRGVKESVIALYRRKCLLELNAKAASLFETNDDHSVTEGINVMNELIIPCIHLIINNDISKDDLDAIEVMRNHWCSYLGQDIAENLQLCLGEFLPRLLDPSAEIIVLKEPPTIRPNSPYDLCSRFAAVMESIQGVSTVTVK
UniProt Q9P2H5, sequence (Q9P2H5 whole entry): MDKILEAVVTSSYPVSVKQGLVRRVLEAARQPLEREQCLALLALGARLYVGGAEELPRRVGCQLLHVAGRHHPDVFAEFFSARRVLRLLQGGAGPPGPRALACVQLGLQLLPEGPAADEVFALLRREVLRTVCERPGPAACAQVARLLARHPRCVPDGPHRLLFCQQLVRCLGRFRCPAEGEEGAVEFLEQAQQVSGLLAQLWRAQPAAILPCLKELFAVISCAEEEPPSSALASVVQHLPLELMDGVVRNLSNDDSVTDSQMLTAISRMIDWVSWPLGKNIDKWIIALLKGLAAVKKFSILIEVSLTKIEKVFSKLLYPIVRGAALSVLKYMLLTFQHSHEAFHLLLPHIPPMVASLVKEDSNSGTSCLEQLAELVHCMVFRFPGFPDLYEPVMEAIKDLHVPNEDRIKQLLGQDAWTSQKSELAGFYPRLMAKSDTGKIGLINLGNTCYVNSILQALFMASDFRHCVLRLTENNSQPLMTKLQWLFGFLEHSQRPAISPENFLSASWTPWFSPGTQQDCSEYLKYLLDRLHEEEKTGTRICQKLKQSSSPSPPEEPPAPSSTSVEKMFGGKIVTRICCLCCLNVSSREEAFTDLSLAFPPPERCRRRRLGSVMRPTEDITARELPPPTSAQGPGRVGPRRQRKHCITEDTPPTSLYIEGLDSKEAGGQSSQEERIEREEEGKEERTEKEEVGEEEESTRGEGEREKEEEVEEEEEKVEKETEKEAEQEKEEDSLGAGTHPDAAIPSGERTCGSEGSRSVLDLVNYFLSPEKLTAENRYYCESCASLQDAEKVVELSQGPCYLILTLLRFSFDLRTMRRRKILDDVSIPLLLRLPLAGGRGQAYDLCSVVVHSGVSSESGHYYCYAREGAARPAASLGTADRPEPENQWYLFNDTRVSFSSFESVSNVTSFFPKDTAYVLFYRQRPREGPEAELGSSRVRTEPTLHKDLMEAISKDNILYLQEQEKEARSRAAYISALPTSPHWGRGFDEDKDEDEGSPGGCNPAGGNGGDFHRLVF
UniProt Q9Y5K5, sequence (Q9Y5K5 whole entry): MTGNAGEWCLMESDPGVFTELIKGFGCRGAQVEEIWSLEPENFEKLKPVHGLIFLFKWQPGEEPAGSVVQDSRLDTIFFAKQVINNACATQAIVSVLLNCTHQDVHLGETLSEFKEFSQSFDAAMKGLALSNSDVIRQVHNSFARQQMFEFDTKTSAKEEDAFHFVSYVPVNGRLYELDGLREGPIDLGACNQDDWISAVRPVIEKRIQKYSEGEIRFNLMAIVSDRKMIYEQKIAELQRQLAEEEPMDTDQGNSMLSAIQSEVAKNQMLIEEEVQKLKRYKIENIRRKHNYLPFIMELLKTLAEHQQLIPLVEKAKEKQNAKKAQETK
UniProt Q5T2D3, sequence (Q5T2D3 whole entry): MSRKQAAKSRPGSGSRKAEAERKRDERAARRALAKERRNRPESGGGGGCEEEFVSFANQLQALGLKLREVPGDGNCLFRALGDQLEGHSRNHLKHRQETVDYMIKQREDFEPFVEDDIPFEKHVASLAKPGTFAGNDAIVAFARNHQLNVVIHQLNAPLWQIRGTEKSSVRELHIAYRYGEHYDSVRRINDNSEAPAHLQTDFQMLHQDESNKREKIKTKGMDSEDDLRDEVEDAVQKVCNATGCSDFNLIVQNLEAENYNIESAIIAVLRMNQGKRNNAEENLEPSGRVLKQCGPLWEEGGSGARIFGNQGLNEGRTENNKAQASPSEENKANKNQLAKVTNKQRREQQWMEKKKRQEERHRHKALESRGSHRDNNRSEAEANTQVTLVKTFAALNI
UniProt O15372, sequence (O15372 whole entry): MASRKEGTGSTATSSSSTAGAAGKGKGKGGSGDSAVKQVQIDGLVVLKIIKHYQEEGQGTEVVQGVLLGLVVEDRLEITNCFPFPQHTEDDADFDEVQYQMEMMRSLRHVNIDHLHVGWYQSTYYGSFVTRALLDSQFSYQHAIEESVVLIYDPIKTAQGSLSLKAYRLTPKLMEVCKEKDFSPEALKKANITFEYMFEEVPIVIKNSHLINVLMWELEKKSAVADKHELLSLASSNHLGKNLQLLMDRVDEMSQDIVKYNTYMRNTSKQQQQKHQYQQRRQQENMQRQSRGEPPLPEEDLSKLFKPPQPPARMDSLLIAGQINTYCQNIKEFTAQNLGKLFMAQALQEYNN
UniProt O00487, sequence (O00487 whole entry): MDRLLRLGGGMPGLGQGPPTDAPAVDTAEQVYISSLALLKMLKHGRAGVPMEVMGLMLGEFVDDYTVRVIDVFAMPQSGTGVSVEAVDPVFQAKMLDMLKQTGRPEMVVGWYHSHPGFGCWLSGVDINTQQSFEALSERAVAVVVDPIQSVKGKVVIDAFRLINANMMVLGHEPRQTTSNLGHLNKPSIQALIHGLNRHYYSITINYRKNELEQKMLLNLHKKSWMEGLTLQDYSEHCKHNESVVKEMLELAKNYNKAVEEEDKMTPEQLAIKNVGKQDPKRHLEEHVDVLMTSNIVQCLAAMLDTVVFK

Target	log2 ratio of Biotin-Ahx-Ub-VS probe labelling
UniProt Q9P2H5	-0.029
EIF3H (UniProt O15372)	-0.189
FAM105A (UniProt Q9NUU6)	-0.0183
USP4 (UniProt Q13107)	-0.154
UniProt O00487	0.0337
UCHL5 (UniProt Q9Y5K5)	-0.2
UniProt Q5T2D3	-0.17
USP28 (UniProt Q96RU2)	-0.0634

Same assay, conditions: compound concentration: 200uM; treatment time: 3 h

Target	log2 ratio of Biotin-Ahx-Ub-VS probe labelling
UniProt Q9P2H5	-0.0467
EIF3H (UniProt O15372)	-0.0524
FAM105A (UniProt Q9NUU6)	0.114
USP4 (UniProt Q13107)	0.0977
UniProt O00487	-0.128
UCHL5 (UniProt Q9Y5K5)	-0.0949
UniProt Q5T2D3	-0.0768
USP28 (UniProt Q96RU2)	-0.321
